From PubChem BioAssay
Results with a measured potency or affinity are listed apart. Records with an inconclusive call do not appear. Activity calls are given as the source filed them.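 The calls were made as follows, unless noted: active = falling signal with fitted half-maximal potency no higher than twice the top valid tested dose; inconclusive = poor fit quality, or flat fit spanning -70% to -30%; inactive = potency over limit, rising signal, or flat fit inside 30%.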

Tests used:
[1] = fungal growth arrest, C. neoformans – Alamar Blue, cherry-picks, dose response (AID 686998); conditions: Cryptococcus neoformans growth, 24 h; series mostly up to 35 µM
[2] = C. neoformans lysis by adenylate kinase leakage – AK release luminescence, cherry-picks, dose response (AID 687000;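 active = fitted dose curve reaches 40% lysis signal rise at or below the highest valid concentration tested for that sample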;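 also: luminescent detection of adenylate kinase leaking from lysed yeast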); conditions: 4 h, 100% = twice the neutral-control signal; series mostly up to 15 µM
[3] = viability loss in HepG2 hepatoma cells – cell-based, cherry-picks, set 2, cytotoxicity control, dose response (AID 687002;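 active = a dose-response fit showing signal loss, with half-maximal concentration no higher than twice the top tested dose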); conditions: ATP luminescence (CellTiter-Glo), 48 h; series mostly up to 26 µM
[4] = viability loss in HeLa cells – cell-based, ATP luminescence, cherry-pick samples, cytotoxicity control, dose response (AID 687004;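 active = a fitted half-maximal concentration no higher than twice the top valid tested dose, with signal falling as cells die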); conditions: ATP luminescence (CellTiter-Glo), 48 h; series mostly up to 26 µM

Measured: outcome

Cc1ccc(S(=O)(=O)N(C)C[C@@H]2Oc3ccc(NS(=O)(=O)c4ccc(Cl)cc4)cc3CC(=O)N([C@@H](C)CO)C[C@@H]2C)cc1
inactive: all assays above

Cc1ccc(NC(=O)C2(C)CCN2C(=O)CC2CCCC2)cc1 (stereo unspecified)
inactive: all assays above

C[C@@H]1CN([C@@H](C)CO)C(=O)c2cccc(NC(=O)C3CC3)c2O[C@@H]1CN(C)C
inactive: all assays above

C[C@@H]1CN([C@H](C)CO)C(=O)c2cc(/C=C/c3ccccc3)cnc2O[C@@H]1CN(C)S(C)(=O)=O
inactive: all assays above

COc1cccc(S(=O)(=O)N(C)C[C@H]2OCc3cnnn3CCCC(=O)N([C@H](C)CO)C[C@H]2C)c1
inactive: all assays above

C/C=C/c1ccc([C@@H]2[C@@H](CO)N3CCCCN(C(=O)Nc4ccc(OC)cc4)C[C@H]23)cc1
inactive: all assays above

CCCC(=O)Nc1ccc2c(c1)OC[C@@H](C)N(Cc1cncnc1)C[C@@H](C)[C@@H](OC)CN(C)C2=O
inactive: all assays above

COc1ccc(N2CCN(C(=O)CSc3ncnc4c3cnn4-c3ccc(OC)cc3)CC2)cc1
inactive: all assays above

C[C@H](CO)N1C[C@H](C)[C@@H](CN(C)Cc2ccncc2)OCCCC[C@H](C)Oc2ccc(NC(=O)NC3CCCCC3)cc2C1=O
inactive: all assays above

O=C(C[C@H]1CC[C@H]2[C@@H](COC[C@@H](O)CN2C(=O)Nc2ccc(Cl)cc2)O1)N1CCCCC1
inactive: all assays above

C[C@@H]1CN([C@@H](C)CO)C(=O)c2cc(-c3cncnc3)cnc2O[C@H]1CN(C)C(=O)Cc1ccccc1
inactive: all assays above

Cc1ccc(S(=O)(=O)N(CC(=O)NCCSC2CCCCC2)c2ccccc2F)cc1
inactive: all assays above

C[C@@H]1CN([C@@H](C)CO)C(=O)c2cc(NS(=O)(=O)c3cn(C)cn3)ccc2O[C@@H](C)CCCCO[C@H]1CN(C)C
inactive: all assays above

C[C@@H]1CN([C@H](C)CO)C(=O)c2cc(-c3ccc(F)cc3)cnc2O[C@H]1CN(C)CC1CCCCC1
inactive: all assays above

O=C(NCC[C@H]1CC[C@H](NS(=O)(=O)c2ccc(F)cc2)[C@@H](CO)O1)c1ccc2c(c1)OCO2
inactive: all assays above

C[C@@H]1CN([C@@H](C)CO)C(=O)c2cc(NC(=O)C3CCCCC3)ccc2O[C@@H](C)CCCCO[C@@H]1CN(C)C(=O)NC1CCCCC1
inactive: all assays above

CO[C@H]1CN(C)C(=O)c2ccc(NC(=O)C3CC3)cc2OC[C@@H](C)N(Cc2ccc(F)cc2)C[C@@H]1C
inactive: all assays above

C[C@@H]1CN([C@@H](C)CO)C(=O)c2cccc(NC(=O)c3ccncc3)c2O[C@H]1CN(C)C(=O)Nc1ccccc1
inactive: all assays above

O=C(C[C@@H]1C=C[C@@H](NC(=O)c2cccc(F)c2)[C@H](CO)O1)NCCN1CCCC1
inactive: all assays above

Cc1ccc(N(CC(N)=O)S(=O)(=O)c2ccc(F)cc2)cc1
inactive: all assays above

CO[C@H]1CN(C)C(=O)c2cc(NC(C)=O)ccc2OC[C@H](C)N(Cc2cccc(F)c2)C[C@@H]1C
inactive: all assays above

CC(C)NC(=O)N(C)C[C@@H]1OCCCC[C@H](C)Oc2ccc(NC(=O)Cc3ccccc3)cc2C(=O)N([C@H](C)CO)C[C@H]1C
inactive: all assays above

CCCNC(=O)N(C)C[C@@H]1Oc2ncc(C#CCc3ccccc3)cc2C(=O)N([C@@H](C)CO)C[C@@H]1C
inactive: all assays above

CC(=O)N1[C@@H]2c3ccc(-c4ccccc4)c(=O)n3C[C@H]1[C@H](CO)[C@H]2C(=O)Nc1ccccc1
inactive: all assays above

COc1ccccc1CNC(=O)C[C@@H]1C[C@H]2c3cc(NC(=O)Nc4ccccc4F)ccc3O[C@H]2[C@@H](CO)O1
inactive: all assays above

COc1ccc(CN(C)C[C@@H]2Oc3ccc(NC(=O)Nc4ccc(F)cc4)cc3CC(=O)N([C@H](C)CO)C[C@H]2C)cc1
inactive: all assays above

CO[C@@H]1CN(C)C(=O)c2ccc(NC(=O)C3CC3)cc2OC[C@H](C)N(Cc2ccc(F)cc2)C[C@H]1C
inactive: all assays above

COc1ccccc1-c1cnc2c(c1)C(=O)N([C@@H](C)CO)C[C@@H](C)[C@H](CN(C)C(=O)c1cccnc1)O2
inactive: all assays above

CN1C(=O)c2cccc3c(S(=O)(=O)N(C)C)ccc1c23
inactive: all assays above

CO[C@@H]1CC[C@@H]2CCOc3c(C#N)cccc3C(=O)N(C)C[C@H](c3ccccc3)CC(=O)N(C)C[C@@H]1O2
inactive: all assays above

CO[C@H]1CN(C)C(=O)c2cc(NS(=O)(=O)c3ccc(C)cc3)ccc2OC[C@H](C)N(C)C[C@H]1C
inactive: all assays above

COc1ccccc1C(=O)N1C[C@H]2[C@@H](c3ccccc31)[C@@H](CO)N2C(=O)Cc1ccccc1
inactive: all assays above

COc1ccc(NC(=O)Nc2ccc3c(c2)C(=O)N([C@@H](C)CO)C[C@@H](C)[C@H](CN(C)C(=O)Cc2ccccc2)OCCCC[C@H](C)O3)cc1
inactive: all assays above

C[C@@H]1CN([C@@H](C)CO)C(=O)c2cc(NC(=O)CCN3CCOCC3)ccc2O[C@@H]1CN(C)Cc1ccc(C(=O)O)cc1
inactive: all assays above

CO[C@H]1CN(C)C(=O)c2cc(NC(=O)c3ccc4c(c3)OCO4)ccc2OC[C@@H](C)N(CC2CC2)C[C@H]1C
inactive: all assays above

COCC(=O)Nc1ccc2c(c1)OC[C@@H](C)N(C(=O)Cc1cccnc1)C[C@H](C)[C@@H](OC)CN(C)C2=O
inactive: all assays above

CCS(=O)(=O)NCC[C@H]1CC[C@H](NS(=O)(=O)c2cccc(F)c2)[C@H](CO)O1
inactive: all assays above

O=C1CCC(C(=O)Nc2ccc(Cl)cc2)N1 (stereo unspecified)
inactive: all assays above

Cc1noc(C)c1NC(=O)Nc1ccc2c(c1)C(=O)N([C@H](C)CO)C[C@@H](C)[C@H](CN(C)C(=O)Nc1ccc(F)cc1)OCCCC[C@@H](C)O2
inactive: all assays above

CCC(=O)N1[C@H](CO)[C@H](c2ccccc2)[C@@H]1CN(CC)C(=O)c1cccc(F)c1
inactive: all assays above

C=CCNC(=O)CN(c1ccc(F)cc1)S(=O)(=O)c1ccc(OC)cc1
inactive: all assays above

C[C@H]1CCCCO[C@H](CN(C)Cc2ccncc2)[C@@H](C)CN([C@@H](C)CO)C(=O)c2cc(NC(=O)CCCN(C)C)ccc2O1
inactive: all assays above

N#C[C@@H]1[C@@H](c2ccccc2)[C@@H](CO)N1C(=O)Cc1ccccc1
inactive: all assays above

CCC(=O)N1CCN(c2ccccc2NC(=S)NC(=O)c2cccc([N+](=O)[O-])c2)CC1
inactive: all assays above

O=C(CSc1ncnc2c1cnn2-c1ccc(F)cc1)NC1CCCC1
inactive: all assays above

COc1cccc(-c2cn(CC[C@@H]3CC[C@H](NC(C)=O)[C@@H](CO)O3)nn2)c1
inactive: all assays above

CNC(=O)C[C@@H]1CC[C@@H]2[C@H](COc3ccc(NC(=O)c4cc(C)on4)cc3C(=O)N2C)O1
inactive: all assays above

COc1ccc(C#Cc2ccc3c(c2)O[C@H](CN(C)C(=O)Nc2cccc(OC)c2)[C@H](C)CN([C@@H](C)CO)S3(=O)=O)cc1
inactive: all assays above

Cc1noc(C)c1NC(=O)Nc1ccc2c(c1)C(=O)N(C)[C@H]1CC[C@H](CC(=O)N[C@H]3CCN(Cc4ccccc4)C3)O[C@H]1CO2
inactive: all assays above

C[C@@H]1CN([C@@H](C)CO)C(=O)c2cc(/C=C/c3ccccc3)cnc2O[C@@H]1CN(C)S(C)(=O)=O
inactive: all assays above

CO[C@H](CN(C)Cc1ccc2c(c1)OCO2)[C@@H](C)CN(C(=O)c1ccccc1)[C@@H](C)CO
inactive: all assays above

COc1ccc(C#Cc2cnc3c(c2)C(=O)N([C@@H](C)CO)C[C@H](C)[C@@H](CN(C)C(=O)CC2CC2)O3)cc1
inactive: all assays above

CC(C)NC(=O)N(C)C[C@@H]1OCCCC[C@H](C)Oc2ccc(NC(=O)c3ccccc3)cc2C(=O)N([C@H](C)CO)C[C@H]1C
inactive: all assays above

CN(C)C(=O)c1ccc(-c2ccc([C@H]3[C@H](CO)N4CCCCN(CCC(F)(F)F)C[C@@H]34)cc2)cc1
inactive: all assays above

COc1ccc(-n2ncc3c(SCC(=O)OC(C)C)ncnc32)cc1
inactive: all assays above

O=C(C[C@@H]1CC[C@H](NC(=O)Cc2ccccn2)[C@H](CO)O1)NCCc1ccccc1
inactive: all assays above

C[C@H]1CCCCO[C@@H](CN(C)C(=O)c2ccccc2)[C@@H](C)CN([C@@H](C)CO)C(=O)c2cc(NC(=O)c3ccncc3)ccc2O1
inactive: all assays above

O=C(Cc1cccs1)N1CCN(c2ccc([N+](=O)[O-])cc2)CC1
inactive: all assays above

CC(=O)N1CCN(c2ccc(NC(=S)NC(=O)c3ccc(C)c([N+](=O)[O-])c3)cc2)CC1
inactive: all assays above

Cc1ccc(S(=O)(=O)N2C[C@@H](O)COC[C@@H]3O[C@H](CC(=O)NCc4ccc5c(c4)OCO5)CC[C@H]32)cc1
inactive: all assays above

C[C@H]1CCCCO[C@H](CN(C)C(=O)c2ccncc2)[C@@H](C)CN([C@@H](C)CO)C(=O)c2cc(NC(=O)Cc3ccccc3)ccc2O1
inactive: all assays above

C[C@H](CO)N1C[C@H](C)[C@H](CN(C)C(=O)NC2CCCCC2)OCCCC[C@H](C)Oc2ccc(NC(=O)C3CCCCC3)cc2C1=O
inactive: all assays above

C[C@@H]1CN([C@H](C)CO)C(=O)c2c(c3ccccc3n2C)-c2ccccc2CO[C@H]1CN(C)S(=O)(=O)c1cccs1
inactive: all assays above

CC(C)NC(=O)N(C)C[C@@H]1OCCCC[C@@H](C)Oc2ccc(NC(=O)c3ccccc3)cc2C(=O)N([C@H](C)CO)C[C@@H]1C
inactive: all assays above

CC(C)NC(=O)Nc1cccc2c1O[C@H](CN(C)C)[C@H](C)CN([C@@H](C)CO)C2=O
inactive: all assays above

CCCN1C[C@H](C)[C@@H](OC)CN(C)C(=O)c2cc(NC(=O)c3cccc(F)c3)ccc2OC[C@H]1C
inactive: all assays above

CC(C)NC(=O)NCC[C@H]1CC[C@H](NC(=O)CN(C)C)[C@H](CO)O1
inactive: all assays above

C[C@@H]1CN([C@H](C)CO)C(=O)c2cc(-c3cccc(F)c3)cnc2O[C@H]1CN(C)Cc1ccccc1
inactive: all assays above

Cc1ccc(S(=O)(=O)Nc2ccc3c(c2)C(=O)N([C@H](C)CO)C[C@H](C)[C@@H](CN(C)Cc2ccccc2)O3)cc1
inactive: all assays above
